Eleven compounds from ChEMBL document CHEMBL3988442, “University of Dundee, Small-Polar-MMV Screening Library” (2021) can be followed below.

Molecules are shown by their SMILES. For some of these results: Results with a measured potency or affinity are listed apart.

Common to all, as to set-up: scale not given: direction of the effect not stated beside the values
For experiment [1], the target named is Protein translocase subunit SecA (Escherichia coli (strain K12)) (UniProt P10408). As to the kind of experiment: Assay to Identify E. coli SecA ATPase Inhibitors. Type of experiment: functional. Particulars: 30 µM.
The target of experiment [2] is T1, Ubiquitin-activating enzyme e1, putative (Leishmania donovani (strain BPK282A1)) (UniProt E9BSI1).
T1 sequence (whole entry): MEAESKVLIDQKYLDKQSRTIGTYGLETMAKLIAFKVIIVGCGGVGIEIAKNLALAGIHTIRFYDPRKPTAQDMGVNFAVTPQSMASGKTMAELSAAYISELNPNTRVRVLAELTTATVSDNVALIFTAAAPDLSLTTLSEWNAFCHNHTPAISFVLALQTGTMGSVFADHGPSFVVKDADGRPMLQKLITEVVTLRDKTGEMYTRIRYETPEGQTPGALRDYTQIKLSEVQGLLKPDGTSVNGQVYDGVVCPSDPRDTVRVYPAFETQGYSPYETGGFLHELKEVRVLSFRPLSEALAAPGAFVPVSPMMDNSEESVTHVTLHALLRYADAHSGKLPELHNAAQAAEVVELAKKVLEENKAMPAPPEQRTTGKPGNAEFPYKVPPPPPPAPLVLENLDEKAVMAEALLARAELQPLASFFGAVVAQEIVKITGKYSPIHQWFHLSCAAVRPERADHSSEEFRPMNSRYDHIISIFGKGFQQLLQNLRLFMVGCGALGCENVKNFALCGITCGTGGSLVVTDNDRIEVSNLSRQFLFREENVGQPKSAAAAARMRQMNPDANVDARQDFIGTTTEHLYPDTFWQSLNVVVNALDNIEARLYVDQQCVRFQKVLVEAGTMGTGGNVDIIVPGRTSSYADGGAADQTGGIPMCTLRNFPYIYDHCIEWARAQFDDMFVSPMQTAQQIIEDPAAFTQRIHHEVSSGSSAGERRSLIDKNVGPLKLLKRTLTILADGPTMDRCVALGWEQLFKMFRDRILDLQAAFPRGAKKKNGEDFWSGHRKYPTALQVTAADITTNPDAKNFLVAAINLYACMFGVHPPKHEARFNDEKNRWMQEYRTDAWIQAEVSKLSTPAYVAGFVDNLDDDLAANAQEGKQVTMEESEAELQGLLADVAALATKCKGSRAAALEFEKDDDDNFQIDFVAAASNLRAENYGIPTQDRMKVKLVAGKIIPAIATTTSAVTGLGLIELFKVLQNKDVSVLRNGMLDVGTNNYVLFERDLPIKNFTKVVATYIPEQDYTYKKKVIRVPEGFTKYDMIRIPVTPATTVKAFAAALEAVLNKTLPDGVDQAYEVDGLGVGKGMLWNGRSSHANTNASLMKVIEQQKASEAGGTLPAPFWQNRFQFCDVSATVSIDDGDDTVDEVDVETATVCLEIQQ
The experiment can be described thus: Leishmania donovani Ubiquitin Activating Enzyme (LdE1). Particulars: 30 µM. The experiment is classed as functional.

Experiment [3] deals with AMP-activated protein kinase, AMPK (Homo sapiens) (UniProt P54646+O43741+P54619+Q9UGJ0+Q9Y478+Q13131+Q9UGI9). The experiment can be described thus: AMP-dependent Kinase enzyme assay. An in vitro enzyme assay that detects ADP turnover that is directly proportional to AMPK activity. This uses naive AMPK that is activated during the assay with MK-8722. The experiment is classed as functional. Particulars: 30 µM.

Experiment [4] concerns the target Sialic acid-binding Ig-like lectin 9 (Homo sapiens) (UniProt Q9Y336). As to the kind of experiment: Hs-Siglec9 ALPHAscreen SOP 20170721. Conditions: 10 µM.
For experiment [5], the system named is Trypanosoma cruzi. The experiment can be described thus: Trypanosoma cruzi phosphomannomutase and mannose-1-phosphate guanylyltransferase assay. The experiment is classed as functional. Particulars: 10 µM.
In experiment [6] the target is T2, Arginase-2, mitochondrial (Homo sapiens) (UniProt P78540).
T2 sequence (whole entry): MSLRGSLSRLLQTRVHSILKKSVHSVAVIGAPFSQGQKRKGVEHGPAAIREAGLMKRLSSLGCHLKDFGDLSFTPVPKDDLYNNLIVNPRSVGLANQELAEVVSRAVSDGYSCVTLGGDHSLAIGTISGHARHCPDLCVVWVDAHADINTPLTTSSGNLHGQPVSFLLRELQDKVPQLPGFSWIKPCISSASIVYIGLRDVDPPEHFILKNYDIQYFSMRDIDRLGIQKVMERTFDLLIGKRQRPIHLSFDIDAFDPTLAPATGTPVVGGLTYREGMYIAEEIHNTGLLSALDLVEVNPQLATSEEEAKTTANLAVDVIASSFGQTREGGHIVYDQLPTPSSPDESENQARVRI
The experiment can be described thus: in vitro enzyme assay to detect the production of urea directly proportional to the activity of Arginase II. Further: in the data most compounds retested in dose-response had high values. Type of experiment: functional. Particulars: 33.3 µM.

The target of experiment [7] is T3, Proteasome subunit beta (Trypanosoma cruzi) (UniProt O96673).
T3 sequence (whole entry): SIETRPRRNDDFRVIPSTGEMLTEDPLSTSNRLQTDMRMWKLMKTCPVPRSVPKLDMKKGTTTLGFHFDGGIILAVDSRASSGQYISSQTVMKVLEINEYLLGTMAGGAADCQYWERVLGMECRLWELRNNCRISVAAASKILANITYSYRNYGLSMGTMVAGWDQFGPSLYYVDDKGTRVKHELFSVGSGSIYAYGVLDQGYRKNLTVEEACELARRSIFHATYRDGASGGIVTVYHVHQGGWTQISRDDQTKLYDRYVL
The experiment can be described thus: Trypanosoma cruzi proteasome chymotrypsin-like activity (TcProtChymo) assay. Further: in the data most compounds retested in dose-response had high values. Type of experiment: functional. Conditions: 9.37 µM.

Experiment [8] is filed under the species Homo sapiens. As to the kind of experiment: To identify inhibition of the IFN signalling (Jak-Stat) pathway via expression of an eGFP reporter gene under the control of an IFN-stimulated response element (ISRE) containing MxA promoter. Type of experiment: functional. Particulars: 30 µM.
Experiment [9] deals with T4, Tyrosyl-tRNA synthetase, putative (Trypanosoma cruzi (strain CL Brener)) (UniProt Q4DSP6).
T4 sequence (whole entry): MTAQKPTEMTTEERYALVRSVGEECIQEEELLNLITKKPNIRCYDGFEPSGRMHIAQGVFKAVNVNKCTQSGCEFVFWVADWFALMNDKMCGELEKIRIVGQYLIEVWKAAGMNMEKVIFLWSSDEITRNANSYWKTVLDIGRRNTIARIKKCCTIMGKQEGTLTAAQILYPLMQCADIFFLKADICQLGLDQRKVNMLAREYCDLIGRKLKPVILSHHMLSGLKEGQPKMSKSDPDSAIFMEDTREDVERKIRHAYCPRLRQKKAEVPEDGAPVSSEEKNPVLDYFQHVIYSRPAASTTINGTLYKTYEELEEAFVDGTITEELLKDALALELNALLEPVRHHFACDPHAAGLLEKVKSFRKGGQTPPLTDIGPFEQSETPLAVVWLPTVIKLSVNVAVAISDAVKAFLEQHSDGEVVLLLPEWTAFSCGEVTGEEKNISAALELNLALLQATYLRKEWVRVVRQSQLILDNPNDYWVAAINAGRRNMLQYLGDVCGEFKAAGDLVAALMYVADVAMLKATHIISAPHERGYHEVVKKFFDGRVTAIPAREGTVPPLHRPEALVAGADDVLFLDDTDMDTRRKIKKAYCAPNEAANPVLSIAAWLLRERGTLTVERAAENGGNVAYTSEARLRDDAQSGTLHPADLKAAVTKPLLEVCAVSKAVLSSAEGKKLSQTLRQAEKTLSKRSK
The experiment can be described thus: Trypanosoma cruzi tyrosyl tRNA synthetase (TcYRS) _High Tyrosine SOP. Further: in the data most compounds retested in dose-response had high values. Particulars: 30 µM. The experiment is classed as functional.

In experiment [10] the target is T4, Tyrosyl-tRNA synthetase, putative (Trypanosoma cruzi (strain CL Brener)). As to the kind of experiment: Trypanosoma cruzi tyrosyl tRNA synthetase (TcYRS) SOP. Type of experiment: functional. Particulars: 30 µM.
In experiment [11] the target is Chromo domain-containing protein 1 (Saccharomyces cerevisiae (strain ATCC 204508 / S288c) (Baker's yeast)) (UniProt P32657). The experiment can be described thus: ScCHD-1 Enzyme Inhibition Assay. Further: in the data most compounds retested in dose-response had high values. The experiment is classed as functional. Particulars: 30 µM.
Chain of Chromo domain-containing protein 1 (Saccharomyces cerevisiae (strain ATCC 204508 / S288c) (Baker's yeast)) (P32657 whole entry, the tested form may be a part): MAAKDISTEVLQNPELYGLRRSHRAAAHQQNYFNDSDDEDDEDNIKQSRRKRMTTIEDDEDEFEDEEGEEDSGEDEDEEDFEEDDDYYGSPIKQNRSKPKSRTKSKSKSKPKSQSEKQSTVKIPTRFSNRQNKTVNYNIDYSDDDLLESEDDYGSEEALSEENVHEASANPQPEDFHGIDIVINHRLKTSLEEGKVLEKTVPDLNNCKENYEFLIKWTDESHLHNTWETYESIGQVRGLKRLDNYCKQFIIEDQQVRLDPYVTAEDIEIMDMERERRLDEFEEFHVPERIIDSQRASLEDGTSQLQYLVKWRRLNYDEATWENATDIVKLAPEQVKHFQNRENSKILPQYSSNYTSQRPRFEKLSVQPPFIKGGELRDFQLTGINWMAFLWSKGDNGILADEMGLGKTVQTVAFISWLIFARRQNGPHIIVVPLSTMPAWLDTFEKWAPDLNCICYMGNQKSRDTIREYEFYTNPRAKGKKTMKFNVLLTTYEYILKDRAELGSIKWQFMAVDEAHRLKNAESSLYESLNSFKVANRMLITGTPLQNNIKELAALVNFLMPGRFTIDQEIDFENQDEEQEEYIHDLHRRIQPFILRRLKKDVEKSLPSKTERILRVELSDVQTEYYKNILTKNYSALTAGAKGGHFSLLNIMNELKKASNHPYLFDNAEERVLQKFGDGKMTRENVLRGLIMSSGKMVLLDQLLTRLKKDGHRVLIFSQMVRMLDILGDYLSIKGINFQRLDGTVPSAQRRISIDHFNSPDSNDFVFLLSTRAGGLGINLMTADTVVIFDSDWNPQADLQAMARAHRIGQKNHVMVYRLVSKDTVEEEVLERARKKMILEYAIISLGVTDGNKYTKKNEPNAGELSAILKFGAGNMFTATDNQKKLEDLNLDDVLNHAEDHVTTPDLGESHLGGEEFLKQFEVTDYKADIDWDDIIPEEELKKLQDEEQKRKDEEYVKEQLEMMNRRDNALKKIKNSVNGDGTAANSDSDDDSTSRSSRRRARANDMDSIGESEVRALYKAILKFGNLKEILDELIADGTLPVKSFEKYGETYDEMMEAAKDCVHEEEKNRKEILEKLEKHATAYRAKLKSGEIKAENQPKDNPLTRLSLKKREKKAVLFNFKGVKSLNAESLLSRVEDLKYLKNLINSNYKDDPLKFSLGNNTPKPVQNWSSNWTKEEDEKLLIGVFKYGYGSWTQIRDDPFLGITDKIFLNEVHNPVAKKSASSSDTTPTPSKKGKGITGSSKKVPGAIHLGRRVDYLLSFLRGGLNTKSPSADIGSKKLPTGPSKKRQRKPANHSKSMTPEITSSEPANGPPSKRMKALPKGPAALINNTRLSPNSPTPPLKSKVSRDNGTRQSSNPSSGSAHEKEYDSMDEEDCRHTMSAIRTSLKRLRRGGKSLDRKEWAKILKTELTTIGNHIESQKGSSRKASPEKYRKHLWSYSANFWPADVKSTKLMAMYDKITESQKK

Chain of Protein translocase subunit SecA (Escherichia coli (strain K12)) (P10408 whole entry): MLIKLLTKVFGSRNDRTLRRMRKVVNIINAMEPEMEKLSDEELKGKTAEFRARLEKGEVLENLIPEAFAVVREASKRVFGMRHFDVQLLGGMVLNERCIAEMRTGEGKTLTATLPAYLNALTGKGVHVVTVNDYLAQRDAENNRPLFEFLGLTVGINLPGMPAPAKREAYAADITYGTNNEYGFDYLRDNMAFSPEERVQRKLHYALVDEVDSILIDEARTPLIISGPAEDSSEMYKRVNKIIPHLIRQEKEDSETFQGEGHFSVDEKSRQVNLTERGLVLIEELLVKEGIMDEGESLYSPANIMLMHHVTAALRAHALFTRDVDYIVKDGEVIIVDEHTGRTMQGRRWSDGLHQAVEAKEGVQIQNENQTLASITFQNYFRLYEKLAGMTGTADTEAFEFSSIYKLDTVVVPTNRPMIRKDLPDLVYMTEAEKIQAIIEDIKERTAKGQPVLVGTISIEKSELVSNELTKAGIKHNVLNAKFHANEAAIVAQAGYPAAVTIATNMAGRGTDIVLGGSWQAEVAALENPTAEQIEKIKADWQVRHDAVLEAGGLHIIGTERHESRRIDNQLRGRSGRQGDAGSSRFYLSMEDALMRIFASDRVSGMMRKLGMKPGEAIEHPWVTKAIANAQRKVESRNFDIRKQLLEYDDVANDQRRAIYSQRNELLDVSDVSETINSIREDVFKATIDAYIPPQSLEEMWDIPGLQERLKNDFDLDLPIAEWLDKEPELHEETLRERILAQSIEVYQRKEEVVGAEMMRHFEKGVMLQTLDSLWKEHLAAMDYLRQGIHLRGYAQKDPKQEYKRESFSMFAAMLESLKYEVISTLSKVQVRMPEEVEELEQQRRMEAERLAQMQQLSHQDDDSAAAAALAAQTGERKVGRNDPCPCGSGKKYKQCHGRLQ
Chain of Sialic acid-binding Ig-like lectin 9 (Homo sapiens) (Q9Y336 whole entry): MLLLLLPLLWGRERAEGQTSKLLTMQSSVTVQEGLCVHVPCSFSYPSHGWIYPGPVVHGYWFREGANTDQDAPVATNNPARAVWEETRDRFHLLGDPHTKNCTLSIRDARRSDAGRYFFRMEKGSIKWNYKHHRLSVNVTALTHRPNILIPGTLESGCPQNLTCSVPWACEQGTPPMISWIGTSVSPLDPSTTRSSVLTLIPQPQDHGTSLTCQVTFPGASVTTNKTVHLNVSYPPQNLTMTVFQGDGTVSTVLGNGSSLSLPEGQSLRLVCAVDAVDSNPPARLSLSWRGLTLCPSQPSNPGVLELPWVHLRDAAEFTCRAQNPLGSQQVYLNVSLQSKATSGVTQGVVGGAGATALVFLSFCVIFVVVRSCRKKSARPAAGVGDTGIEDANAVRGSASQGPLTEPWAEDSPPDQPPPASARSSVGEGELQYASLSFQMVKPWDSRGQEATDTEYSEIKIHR

As for `COCc1nc2cc(NCc3ccc(C)o3)ccc2o1`, the Percent Effect was -4.96% in [1]; 13.5% in experiment [2]; -42.7% in [3]; 8.51% in experiment [4]; 6.05% in experiment [5]; 37.1% in [6]. Further, the Percent Effect is 14.3% in experiment [7]; -1.74% in [8]; 13.9% in experiment [9]; 15.8% in [10]; -2.51% in [11].

As for `CC(Cn1cccn1)NC(=O)Nc1ccc(N(C)C)nc1` (stereo unspecified), the Percent Effect in [1] was -4.33%; in experiment [2] it was 1.39%; in [3] it was -12.7%; in [4], -12%; in [5], -7.09%; in experiment [6], 0.883%. Also, the Percent Effect is 22.3% in [7]; 10.8% in experiment [8]; 1.05% in experiment [9]; -2.56% in experiment [10]; -1.82% in experiment [11].

In the case of `CN(C(=O)c1ccccc1Cl)C1CCN(c2ccccn2)CC1`, the Percent Effect in experiment [1] was -6.46%; in [2], 23.4%; in [3], -2.17%; in [4] it was -1.36%; in [5], 6.95%; in experiment [6], -2.32%. The Percent Effect in [7] is 12.7%; in experiment [8], 9.9%; in experiment [9] it was 7.62%; in experiment [10], 23.5%; in experiment [11] it was -2.92%.

Regarding `Cc1cnn(CC2CCCN2Cc2nc3ccccc3n2C)c1` (stereo unspecified), the Percent Effect in [1] is -1.76%; in experiment [2], -10.1%; in experiment [3], -1.75%; in experiment [4], 3.88%; in experiment [5], 8.4%; in experiment [6], 1.9%. Further, the Percent Effect in experiment [7] is -1.23%; in experiment [8] it was -22.9%; in [9], 9.36%; in experiment [10], 13.9%; in experiment [11], -3.16%.

On to `O=C(c1cccc2[nH]ncc12)N1CCCC1c1noc(C2CC2)n1` (stereo unspecified), for which the Percent Effect is 0.141% in [1]; 20.2% in [2]; 1.95% in experiment [3]; -11.1% in experiment [4]; -3.31% in experiment [5]; 8.74% in experiment [6]. In addition, the Percent Effect in [7] was 7.29%; in experiment [8] it was 24.4%; in [9], 5.42%; in experiment [10], 11.4%; in experiment [11], -8.01%.

Regarding `CC(C)c1noc(CN(Cc2ccccc2F)C2CC2)n1`, the Percent Effect in experiment [1] is -1.22%; in experiment [2], 15.6%; in experiment [3], -0.613%; in experiment [4], 8.23%; in [5] it was 3.64%; in experiment [6], -75.9%. In addition, the Percent Effect in experiment [7] was 22.5%; in [8] it was 10.9%; in experiment [9] it was 7.53%; in experiment [10], 18.5%; in experiment [11], -1.83%.

Regarding `Cc1cnc(N)c(C(=O)C2CCN(C(=O)c3ccccc3F)CC2)c1`, the Percent Effect was -7.77% in [1]; 13.3% in experiment [2]; 4.93% in [3]; 7.45% in [4]; 2.76% in experiment [5]; -2.56% in experiment [6]. The Percent Effect in [7] is 6.26%; in experiment [8], 33%; in [9] it was 7.45%; in experiment [10] it was 8.97%; in experiment [11], -6.49%.

As to `Cc1cc(N(C)Cc2noc(C)n2)n2nc(C)c(C)c2n1`, the Percent Effect in experiment [1] was -2.12%; in experiment [2], 9.72%; in experiment [3], -8.49%; in experiment [4], -4.19%; in experiment [5] it was -1.07%; in [6], 3.97%. Besides, the Percent Effect was 15.6% in experiment [7]; 9.15% in experiment [8]; 4.21% in experiment [9]; 10.3% in experiment [10]; -4.2% in experiment [11].

As to `Cc1cc(C)n(C2CCCN(C(=O)c3ccc(NC4CC4)nc3)C2)n1` (stereo unspecified), the Percent Effect in experiment [1] was -6.18%; in experiment [2], 7.79%; in experiment [3], 5.88%; in experiment [4] it was 2.52%; in [5], -4.6%; in experiment [6], 1.05%. Moreover, the Percent Effect in [7] was 7.52%; in [8], 16.1%; in [9], 4.76%; in experiment [10], 9.41%; in experiment [11] it was -13.5%.

As for `O=C([C@@H]1C[C@H]2[C@H](CCN2Cc2nccs2)O1)N1CCOCC1`, the Percent Effect in [1] was -0.787%; in [2], 8.11%; in [3], 1.14%; in experiment [4], -3.79%; in experiment [5], -2.15%; in experiment [6] it was 0.833%. Also, the Percent Effect in experiment [7] stood at 19%; in experiment [8], 11.3%; in [9] it was 10.9%; in experiment [10], 13.4%; in [11] it was 8.93%.

On to `Cc1cnn(CC(C)NCc2ccc(OCc3ccncc3)cc2)c1` (stereo unspecified), for which the Percent Effect is -5.11% in [1]; -1.27% in experiment [2]; 4.3% in [3]; -6.57% in experiment [4]; -6.67% in experiment [5]; -3.66% in [6]. The Percent Effect in experiment [7] is 9.95%; in experiment [8] it was 24.2%; in [9] it was 5.21%; in experiment [10], 5.06%; in experiment [11] it was -25.8%.
